Screens from PubChem BioAssay.
The list is not random: actives were taken first. Their share in the collection is about 7.8%.
PostGolgi ctrl – inhibits growth of the yeast control strain; efflux-deficient yeast background strain, growth absorbance A615, 16 h; inhibition, % at 10 µM; 98,000 tested, 5% active; AID 738
PostGolgi yeast – growth inhibition of a yeast mutant, post-Golgi transport screen. post-Golgi transport phenotypic cell assay. inhibition, % at 10 µM. 98,000 tested, 0.9% active;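 further: yeast cells grown in 1536-well plates; yeast grown about 18 h at 30C before absorbance read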
sEH activator – increases human soluble epoxide hydrolase activity | activation, % at 2 µM | 91,000 tested, 0.04% active | purified human sEH enzymatic activity, activator screen; in the data active means activation above about 37%
Target sequence (P34913 whole entry, looked up): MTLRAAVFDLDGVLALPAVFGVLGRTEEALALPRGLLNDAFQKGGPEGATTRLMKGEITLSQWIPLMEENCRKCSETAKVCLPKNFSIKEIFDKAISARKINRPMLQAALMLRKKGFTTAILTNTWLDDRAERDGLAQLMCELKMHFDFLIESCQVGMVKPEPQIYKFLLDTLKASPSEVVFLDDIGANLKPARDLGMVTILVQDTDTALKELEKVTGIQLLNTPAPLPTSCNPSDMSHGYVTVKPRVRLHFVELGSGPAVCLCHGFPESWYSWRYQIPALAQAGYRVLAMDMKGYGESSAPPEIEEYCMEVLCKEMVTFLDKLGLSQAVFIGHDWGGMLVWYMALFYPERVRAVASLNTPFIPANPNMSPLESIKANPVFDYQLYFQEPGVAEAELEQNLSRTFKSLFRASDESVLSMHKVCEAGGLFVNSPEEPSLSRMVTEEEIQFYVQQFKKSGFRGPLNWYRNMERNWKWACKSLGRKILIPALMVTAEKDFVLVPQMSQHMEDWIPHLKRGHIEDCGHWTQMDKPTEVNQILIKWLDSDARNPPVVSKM
Cav32 inh – inhibitors of human Cav3.2 T-type calcium channel | O95180 | Cav3.2-expressing cells, Fluo-4 calcium fluorescence FDSS; hits give low values | B-score at 10 µM | 100,000 tested, 4% active | AID 449739;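 active means single-dose well whose peak fluorescence ratio is a statistical outlier from its plate by either plate-standardised score or position-corrected B-score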
sEH inh – inhibitors of human soluble epoxide hydrolase | P34913 | inhibition, % at 2 µM | recombinant human sEH enzymatic activity assay | 91,000 tested, 0.34% active; in the data active means inhibition above about 80%
* hit, by the source's call; / = no result shown. Unless noted, no stated cut-off is given here; in the data, active means inhibition above about 30%; inactive means the rest.

SMILES | PostGolgi ctrl | PostGolgi yeast | sEH activator | Cav32 inh | sEH inh
COC(=O)[C@@]1(Cc2ccc(F)cc2)[C@H]2c3cc(C(=O)N(C)C)n(Cc4c(CO)[nH]cc(C)c4=O)c3C[C@H]2CN1C(=O)c1ccccc1 | / | / | / | -0.15 | /
Cc1cc(C)c(C(=O)CSC2=NC(N)=C(C#N)C3(CCCCC3)C2C(N)=O)cc1C (centres undefined) | 7 | -1 | 0 | -1.4 | 0
Cc1ccc(C2(c3ccc(C)cc3)CC2C(=O)Nc2ccc([N+](=O)[O-])cc2O)cc1 (centres undefined) | 91* | 101* | 0 | -1.9 | 0
CCCc1cc(=O)[nH]c(Nc2ccc(N3CCCCC3)cc2)n1 | 11 | 7 | -12 | 0.46 | 10
O=C(NC1CCCCC1)c1sc(=S)n2c1[nH]c(=O)c1ccccc12 | 56* | -3 | -4 | -6.3* | 5
Cc1cc(C(=O)COc2ccc(-c3nnco3)cc2)c(C)n1Cc1ccccc1 | 21 | 4 | -2 | -2.8 | 1
COCCNS(=O)(=O)c1ccc(SC)cc1 | -9 | -4 | 10 | -2.7 | -11
CCn1cc(C(=O)N2CCOCC2)c(=O)c2cc(S(=O)(=O)N(C)C3CCCCC3)ccc21 | -12 | -8 | / | -1.1 | /
CCCC1CCc2c(sc(NC(=O)OCC)c2C#N)C1 (centres undefined) | / | / | 6 | 0.031 | -3
CCc1ccc(N(CC(=O)Nc2nc3ccc(C)cc3s2)S(=O)(=O)c2c(C)noc2C)cc1 | 32* | 2 | 4 | -2.5 | -6
CSc1ccccc1NC(=O)CN(c1cc(C)cc(C)c1)S(C)(=O)=O | 4 | 10 | 6 | -2.5 | -5
CC(C)N(Cc1nc(-c2ccccc2)no1)S(=O)(=O)c1ccccc1 | 16 | -4 | -8 | -3.7 | 8
CC(C)COc1ccc(C(=O)CCN2CCCCC2)cc1 | 44* | -4 | / | 0.054 | /
Cn1c(N)c(S(=O)(=O)NCc2ccccc2)c(=O)n(C)c1=O | / | / | / | 0.74 | /
CC(C)C[C@H]1COCCS(=O)(=O)N1Cc1ccc(Cl)c(Cl)c1 | / | / | / | -1.4 | /
COC(=O)Cn1c(CN2CCN(c3ccc(F)cc3)CC2)nc2c1c(=O)n(C)c(=O)n2C | 10 | 4 | 8 | 0.84 | -3
O=C(CCn1c(=O)[nH]c2ccsc2c1=O)N1CCN(c2cccc(Cl)c2)CC1 | 26 | -1 | / | -5.9* | /
O=C(NC(=S)NNC(=O)c1cccs1)c1ccc(Br)o1 | 3 | 2 | -13 | -7.4* | 14
CC(C)(C)C(=O)C(Oc1cccc2nonc12)n1cncn1 (centres undefined) | 17 | 46* | 2 | 0.077 | -5
Cc1cccc(NC(=O)c2cnc3scc(C)n3c2=O)c1 | 29 | -3 | 5 | 0.27 | -6
CC(C)NC(=O)CSc1nncn1-c1ccccc1 | 33* | 4 | / | 0.63 | /
O=C(c1ccc(C#Cc2ccccc2)o1)N1CCN(c2ccccn2)CC1 | 42* | -1 | 0 | -0.77 | 1
CC1(C)CC(=O)C2=C(C1)c1c(ccc3ccccc13)NC2c1ccc(Br)o1 (centres undefined) | 69* | 14 | -4 | -1.4 | 4
O=C(CCC(=O)N(CC(=O)NC1CCCC1)C1CCCC1)Nc1ccccn1 | 0 | -6 | 3 | 0.89 | -3
Cc1sc2ncnc(N3CCN(CCOc4ccc(Cl)cc4)CC3)c2c1C | 35* | -5 | -2 | -0.29 | 0
SMILES | PostGolgi ctrl | PostGolgi yeast | sEH activator | Cav32 inh | sEH inh
COc1ccc(-c2nnc(SCc3nnc(-c4ccccc4)o3)n2-c2ccccc2)cc1 | 17 | -17 | / | -1.1 | /
CC1(C)N=C(SCC(=O)Nc2ccc(Cl)cc2Cl)C(c2ccccc2)=N1 | 11 | -11 | 2 | -5.7* | -2
COCC(=O)Nc1cc(OC)ccc1OC | -2 | 3 | -7 | 0.33 | 5
CC(C)N(Cc1nc(-c2ccccc2)no1)C(=O)CCCN1C(=O)c2ccccc2C1=O | 3 | -7 | -1 | -1.8 | 6
O=c1cnn(-c2ccccc2)c(-c2ccccc2)c1 | 14 | 13 | -18 | -0.14 | 17
c1ccc(N2CCN(c3ncnc4scc(-c5cccs5)c34)CC2)cc1 | 47* | -2 | -18 | -3.3 | 16
CCOC(=O)CSc1nc2ccccc2c(=O)n1Cc1ccco1 | 20 | 3 | / | -1.4 | /
C#CCN1C(=O)C(O)(CC(=O)c2ccc3c(c2)OCCO3)c2ccccc21 (centres undefined) | -4 | -6 | 9 | -3.8* | -12
Cc1nn(-c2ccccc2)c(Cl)c1C(=O)Nc1nnc(C2CCCC2)s1 | 4 | -4 | / | -5* | /
C/C(CC(=O)Nc1cccc(Cl)c1)=N\NC(=O)Cc1ccc(Cl)cc1 | 12 | -4 | -10 | -9.1* | 10
Cn1cc(CC(=O)N2CCN(c3ccc(Cl)cc3)CC2)c2ccccc21 | 3 | 0 | -6 | -4.5* | 8
CCOC(=O)c1c(-c2cccs2)csc1NC(=O)CSc1ncn[nH]1 | 19 | -3 | 2 | -4.7* | -4
Cc1ccc(CNC(=O)C(=O)NCC2OCCN2S(=O)(=O)c2cccs2)cc1 (centres undefined) | / | / | / | -4.7* | /
O=C(CN1CCCCC1)Nc1cc(Cl)ccc1Cl | 1 | 20 | -5 | -0.24 | 3
Cc1ccccc1OCCCC(=O)Nc1ccc(Br)cc1 | 10 | -2 | -93 | -0.84 | 93*
COc1ccc(-n2nc(C(=O)O)nc2-c2ccccc2)cc1 | 7 | 0 | -1 | / | 4
C=CCSc1nnc(-c2ccncc2)n1-c1ccc(OCC)cc1 | 31* | 5 | 2 | -0.0071 | 0
O=C(CN(c1ccc(F)cc1)S(=O)(=O)c1ccc2c(c1)OCCO2)NCc1ccccc1 | 19 | 17 | -10 | 1.3 | 9
CCCC(c1nnnn1CC(=O)OCC)N(Cc1cc2c(C)cc(C)cc2[nH]c1=O)C1CCCC1 (centres undefined) | 0 | 12 | 15 | / | -14
Cc1cccc(Sc2c(C=O)c3ccccc3n2C)c1 | 24 | 4 | -2 | -0.97 | 2
CC(C)CCNC(=O)C(c1ccncc1)N(Cc1cccs1)C(=O)Cn1nnc(-c2ccc(F)cc2)n1 (centres undefined) | / | / | -10 | -7.4* | 15
Cc1sc2ncnc(NCC3(N4CCOCC4)CCCCC3)c2c1C | 33* | 32* | 5 | 0.41 | -2
CN(C)S(=O)(=O)c1ccc(NC(=O)N2CCN(c3ccccc3)CC2)cc1 | 2 | -2 | -66 | / | 66
CC(C)CCN(C(=O)Nc1ccccc1)C(C)c1cccs1 (centres undefined) | 14 | 3 | -13 | -4.8* | 14
Cc1ccc(CNC(=O)c2ccc3c(c2)S(=O)(=O)c2ccccc2C3=O)o1 | / | / | / | 0.21 | /
SMILES | PostGolgi ctrl | PostGolgi yeast | sEH activator | Cav32 inh | sEH inh
CC1(C)[C@@H](O)CC[C@]2(C)C3C(O)C=C4[C@H]5C[C@@](C)(CO)CC[C@]5(C)CC[C@]4(C)[C@]3(C)CC[C@@H]12 (some centres undefined) | / | / | / | -0.11 | /
O=C1CC(c2ccccc2)CC(O)=C1C=NCCN1CCN(C(=O)Nc2ccccc2)CC1 (centres undefined) | 20 | 5 | -10 | -1.2 | 7
COc1cccc(=O)c2c(C)n(-c3cc(C)cc(C)c3)c(C)c12 | 47* | 20 | 8 | -5.1* | -8
NC(=O)CC(NC(=O)Cc1ccc(Br)cc1)c1ccc(NCc2ccc(F)c(F)c2)c([N+](=O)[O-])c1 (centres undefined) | / | / | / | -0.076 | /
CC12CC(NC(=O)N1c1cccc(C(=O)NCc3ccccc3)c1)c1ccccc1O2 (centres undefined) | 1 | -7 | -8 | / | 8
Cc1cc(C(=O)NNC(=S)NC(C)c2ccccc2)c2ccccc2n1 (centres undefined) | -1 | 4 | -5 | 0.27 | 2
